We go through 7 molecules from PubChem BioAssay (Tox21).

Each structure is given as a SMILES string. Unmarked numbers belong to inactive results. Records with an inconclusive call do not appear. The source made the active and inactive calls. Unless noted, calls follow the shape of the dose curve; as a rule, active = well fitted curve in the direction sought with a large enough effect in the repeat runs; inconclusive = weak or mixed curves; inactive = no such curve, though single readings can be large; an effect the other way counts as inactive or inconclusive.

The nature of test [1]: qHTS assay to identify small molecule antagonists of the androgen receptor (AR) signaling pathway using the MDA cell line in the presence of 0.5 nM R1881 - cell viability counter screen (AID 1259242). Also: nearly all actives have a fitted effect of over 45% in size. In a few lines: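 Concentration-response screen of compounds for toxicity in MDA-kb2 reporter cells: 16 hr at 37C with 0.5 nM R1881, endpoint live-cell protease fluorescence measured in the reporter wells.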

The target in test [2] is Androgen receptor (Homo sapiens) (UniProt P10275). Nature of the test: qHTS assay to identify small molecule antagonists of the androgen receptor (AR) signaling pathway using the MDA cell line in the presence of 0.5 nM R1881 (AID 1259243). Also: nearly all actives have a fitted effect of over 50% in size. Also: potency is read from the fitted curve at half-maximal effect. In a few lines: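 With R1881 held at 0.5 nM (final), compound effects on MMTV-luciferase expression in MDA-kb2 cells were scored by luminescence after a 16 hr, 37C incubation.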
A general note: qHTS replaces the single test concentration by a dilution series.

Test [3] deals with Estrogen receptor (Homo sapiens) (UniProt P03372). Nature of the test: qHTS assay to identify small molecule antagonists of the estrogen receptor alpha (ER-alpha) signaling pathway using the BG1 cell line in the presence of 0.1 nM 17-beta-estradiol (AID 1259244). Also: nearly all actives have a fitted effect of over 50% in size. The gist of the method:
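Compounds were tested against 0.1 nM (final) 17beta-estradiol in VM7Luc4E2 cells, which express full-length ER-alpha and an ERE-luciferase reporter; luminescence was recorded following 22 h exposure.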

Test [4] is described as follows: qHTS assay to identify small molecule HDAC inhibitors (AID 1259364).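 Also: wild-type HCT-116 cells with endogenous class I/II HDAC activity; top concentration of the series differs between compounds; nearly all actives have a fitted effect of over 45% in size.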 The gist of the method: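 Screening used wild-type human colon HCT-116 cells incubated overnight, dosed with compounds for 2 hours, and assayed with a homogeneous luminogenic HDAC I/II reagent for 30 minutes at room temperature.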
The nature of test [5]: qHTS assay to identify small molecule agonists of the sonic hedgehog signaling (Shh) pathway - cell viability counter screen (AID 1259366). Also: nearly all actives have a fitted effect of over 50% in size. In a few lines: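 In quantitative high-throughput format, 3T3 Gli1-Luc cells were exposed to compounds for 24hr and multiplexed for viability using CellTiter-Fluor, incubated 1hr at 37C before the fluorescence read.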
Test [6] in a line: qHTS assay to identify small molecule antagonists of the sonic hedgehog signaling (Shh) pathway - cell viability counter screen (AID 1259367). Also: nearly all actives have a fitted effect of over 55% in size. In a few lines: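 Tox21 library chemicals were tested on a Gli1-Luc NIH/3T3 clone (2,000 cells/well) stimulated by conditioned medium; viability was quantified as fluorescence from CellTiter-Fluor reagent added at 23 hr.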
Test [7] can be described thus: qHTS assay to identify small molecule agonists of the sonic hedgehog signaling (Shh) pathway (AID 1259368; calls by dose curve;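 also: NIH/3T3-derived 3T3Gli1-Luc cells carrying a stable Gli1-driven firefly luciferase reporter; series mostly up to about 92 µM; nearly all actives have a fitted effect of over 15% in size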). In a few lines: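 Hedgehog pathway agonism scored by increased firefly luciferase luminescence in 3T3Gli1-Luc cells treated 24 hr at 37 C; detection used a 30 min room-temperature reagent incubation.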
Test [8] concerns the target Estrogen receptor beta (Homo sapiens) (UniProt Q92731). Nature of the test: qHTS assay to identify small molecule antagonists of the estrogen receptor beta (ER-beta) signaling pathway (AID 1259378; active = well fitted inhibition curve with a large enough effect in the signal ratio in the repeat runs, not every such curve was filed as active; the % refers to the signal ratio). The gist of the method:
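ER-beta-UAS-bla HEK293T cells in 2% charcoal-stripped FBS medium treated with compound plus 1nM final 17-beta-estradiol for 16 hr at 37C. Beta-lactamase reporter read by FRET substrate fluorescence after 2 hours at room temperature.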

Test [9] can be described thus: qHTS assay to identify small molecule agonists of the androgen receptor (AR) signaling pathway in the presence of an antagonist - cell viability counter screen (AID 1259379).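 Also: MDA-kb2 human breast cancer cells carrying an MMTV luciferase reporter; series mostly up to about 92 µM; nearly all actives have a fitted effect of over 25% in size.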 The gist of the method: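 MDA-kb2 viability measured by CellTiter-Fluor fluorescence in the same wells as the luciferase signal; nilutamide 3.0uM final; 15-point compound titration; 16 hr at 37C.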

A short description of test [10]: qHTS assay to identify small molecule agonists of the estrogen receptor beta (ER-beta) signaling pathway - cell viability counter screen (AID 1259380). Also: nearly all actives have a fitted effect of over 30% in size. In a few lines:
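Measured: luminescence from CellTiter-Glo after 30 min at room temperature, added to wells already read for the LiveBLAzer FRET reporter (2 hr substrate); ER-beta-UAS-bla HEK293T cells had 16 hr compound treatment at 37C, 5% CO2.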

The target of test [11] is Androgen receptor (Homo sapiens) (UniProt P10275). Nature of the test: qHTS assay to identify small molecule agonists of the androgen receptor (AR) signaling pathway in the presence of an antagonist (AID 1259381; calls by dose curve; also: nearly all actives have a fitted effect of over 15% in size). The gist of the method: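 Luminescent ONE-Glo read, 30min at room temperature, follows 16hr compound exposure (15 concentrations) of MDA-kb2 cells at 37C, 0% CO2, with nilutamide added at 3.0uM final.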

Test [12] in a line: qHTS assay to identify small molecule antagonists of the estrogen receptor beta (ER-beta) signaling pathway - cell viability counter screen (AID 1259382). Also: series mostly up to about 92 µM; nearly all actives have a fitted effect of over 55% in size. In a few lines: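 Readout: luminescence, CellTiter-Glo, same wells as bla assay. System: ER-beta-UAS-bla GripTite HEK293T, 2% charcoal-stripped FBS. Exposure: compounds plus 1nM 17-beta-estradiol, 16 hr, 37C.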
In test [13] the target is Estrogen receptor (Homo sapiens) (UniProt P03372). Nature of the test: qHTS assay to identify small molecule agonists of the estrogen receptor alpha (ER-alpha) signaling pathway in the presence of an antagonist (AID 1259383; calls by dose curve; also: top concentration of the series differs between compounds; nearly all actives have a fitted effect of over 15% in size). The gist of the method: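 Quantitative HTS confirmation: compounds titrated at 15 concentrations onto estrogen-deprived VM7Luc4E2 cells carrying a four-ERE luciferase construct, with ICI-182,780 present at 10.0nM final. Signal is luminescence after 22hr exposure.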

Test [14] in a line: qHTS assay to identify small molecule agonists or antagonists of the thyroid stimulating hormone receptor (TSHR) signaling pathway - wild type cell line counter screen (AID 1259384; calls by dose curve). The gist of the method: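 Wild-type Hek293 cells, 800/well, 18 h at 37C, then compound with Ro20-1724 for 30 min RT. cAMP by HTRF (cAMP-d2/anti-cAMP cryptate), 1 h RT, fluorescence read. 15 concentrations, triplicates.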

Test [15] deals with Thyrotropin receptor (Homo sapiens) (UniProt P16473). Nature of the test: qHTS assay to identify small molecule antagonists of the thyroid stimulating hormone receptor (TSHR) signaling pathway (AID 1259385; calls by dose curve; also: nearly all actives have a fitted effect of over 20% in size). In a few lines:
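TSHR-HEK293 cells (800/well) plated 18 h, then compounds with Ro20-1724 and TSH at 1.5 ng/mL final, 30 min at room temperature. cAMP quantified by HTRF (cAMP-d2/anti-cAMP-cryptate, 1 h); 15 concentrations in triplicate.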

The nature of test [16]: qHTS assay to identify small molecule agonists of the estrogen receptor alpha (ER-alpha) signaling pathway in the presence of an antagonist - cell viability counter screen (AID 1259386).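 Also: series mostly up to about 92 µM; cells exposed to compounds for 22 h at 37 °C before the viability read; nearly all actives have a fitted effect of over 30% in size.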 The gist of the method:
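The test measures whether compounds kill ER-alpha reporter cells (VM7Luc4E2) under antagonist co-treatment (ICI-182,780, 10.0nM). Fluorescence from CellTiter-Fluor is read after a 22hr exposure.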

Test [17] is described as follows: qHTS assay to identify small molecule HDAC inhibitors - cell viability counter screen (AID 1259365). Also: series mostly up to about 92 µM; nearly all actives have a fitted effect of over 50% in size. The gist of the method: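 Measured quantity is CellTiter-Glo luminescence from wild-type HCT-116 cells after compound incubation of 2hr at 37C, 5% CO2; reagent developed 30min at room temperature.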
A short description of test [18]: qHTS assay to identify small molecule antagonists of the sonic hedgehog signaling (Shh) pathway (AID 1259369; calls by dose curve; also: nearly all actives have a fitted effect of over 45% in size). The gist of the method:
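NIH/3T3 stable Gli1-Luc clone, 2,000 cells/well, 4hr settle; cpd + conditioned medium 24hr; Luc reagent 30min RT; luminescence.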

The target in test [19] is Estrogen receptor beta (Homo sapiens) (UniProt Q92731). Nature of the test: qHTS assay to identify small molecule agonists of the estrogen receptor beta (ER-beta) signaling pathway (AID 1259377; active = well fitted activation curve with a large enough effect in the signal ratio in the repeat runs, not every such curve was filed as active; the % refers to the signal ratio). In a few lines: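 Reporter cells (HEK293T, ER-beta-UAS-bla) receive compounds or DMSO after a 6 hr pre-incubation. They then incubate 16 hr at 37C/5% CO2, and fluorescence from LiveBLAzer B/G substrate is measured after 2 hours at room temperature.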

The nature of test [20]: qHTS assay to identify small molecule phospholipidosis (PLD) inducers (AID 1259344; active = well fitted curve in the direction sought with a large enough effect; an effect the other way counts as inactive or inconclusive). In a few lines: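 Image-based: LipidTOX Red pit count/intensity per well and per cell; HepG2, 24 h compound at 37 C, PFA fixation, Hoechst counterstain.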

Chain of Androgen receptor (Homo sapiens) (P10275 whole entry, looked up): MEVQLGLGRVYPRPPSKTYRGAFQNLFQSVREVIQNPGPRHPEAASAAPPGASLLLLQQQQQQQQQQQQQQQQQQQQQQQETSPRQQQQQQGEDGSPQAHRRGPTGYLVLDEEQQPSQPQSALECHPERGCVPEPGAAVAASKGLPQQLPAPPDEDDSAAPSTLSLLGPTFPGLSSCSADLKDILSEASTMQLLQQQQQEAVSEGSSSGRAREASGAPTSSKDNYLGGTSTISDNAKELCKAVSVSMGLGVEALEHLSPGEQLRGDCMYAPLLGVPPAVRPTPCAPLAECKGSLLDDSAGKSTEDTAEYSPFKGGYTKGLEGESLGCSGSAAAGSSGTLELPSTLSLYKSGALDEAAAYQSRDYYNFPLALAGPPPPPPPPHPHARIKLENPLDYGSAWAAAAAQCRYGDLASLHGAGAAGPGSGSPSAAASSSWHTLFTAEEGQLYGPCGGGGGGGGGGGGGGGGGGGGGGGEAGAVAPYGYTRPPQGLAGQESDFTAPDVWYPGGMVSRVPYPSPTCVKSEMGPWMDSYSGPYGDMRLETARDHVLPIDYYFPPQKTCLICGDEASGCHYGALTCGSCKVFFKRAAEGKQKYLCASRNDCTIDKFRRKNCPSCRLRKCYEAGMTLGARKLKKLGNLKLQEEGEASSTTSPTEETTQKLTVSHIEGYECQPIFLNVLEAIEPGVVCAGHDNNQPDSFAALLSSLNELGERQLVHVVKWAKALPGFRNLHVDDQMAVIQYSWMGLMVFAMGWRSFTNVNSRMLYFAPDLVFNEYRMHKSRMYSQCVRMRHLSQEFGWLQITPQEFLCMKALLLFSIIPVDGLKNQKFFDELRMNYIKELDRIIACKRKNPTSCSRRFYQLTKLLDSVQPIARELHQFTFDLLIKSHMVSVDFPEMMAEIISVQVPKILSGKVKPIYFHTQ
Chain of Estrogen receptor (Homo sapiens) (P03372 whole entry, looked up): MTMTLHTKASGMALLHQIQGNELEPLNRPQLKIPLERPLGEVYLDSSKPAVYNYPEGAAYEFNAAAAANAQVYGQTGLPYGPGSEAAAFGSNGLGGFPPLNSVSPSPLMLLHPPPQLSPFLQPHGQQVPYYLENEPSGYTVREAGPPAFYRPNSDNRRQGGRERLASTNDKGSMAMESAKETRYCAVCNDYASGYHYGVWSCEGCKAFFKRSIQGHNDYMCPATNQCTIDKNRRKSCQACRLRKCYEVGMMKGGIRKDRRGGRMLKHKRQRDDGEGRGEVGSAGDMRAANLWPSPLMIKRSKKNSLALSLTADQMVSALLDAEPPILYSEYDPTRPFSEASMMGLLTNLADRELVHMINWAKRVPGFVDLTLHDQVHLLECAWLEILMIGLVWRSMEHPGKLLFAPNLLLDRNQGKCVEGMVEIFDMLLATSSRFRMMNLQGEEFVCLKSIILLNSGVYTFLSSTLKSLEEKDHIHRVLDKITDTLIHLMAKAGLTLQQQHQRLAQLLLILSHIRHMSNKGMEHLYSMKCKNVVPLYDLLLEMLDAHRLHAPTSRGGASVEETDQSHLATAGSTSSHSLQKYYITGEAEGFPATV
Chain of Thyrotropin receptor (Homo sapiens) (P16473 whole entry, looked up): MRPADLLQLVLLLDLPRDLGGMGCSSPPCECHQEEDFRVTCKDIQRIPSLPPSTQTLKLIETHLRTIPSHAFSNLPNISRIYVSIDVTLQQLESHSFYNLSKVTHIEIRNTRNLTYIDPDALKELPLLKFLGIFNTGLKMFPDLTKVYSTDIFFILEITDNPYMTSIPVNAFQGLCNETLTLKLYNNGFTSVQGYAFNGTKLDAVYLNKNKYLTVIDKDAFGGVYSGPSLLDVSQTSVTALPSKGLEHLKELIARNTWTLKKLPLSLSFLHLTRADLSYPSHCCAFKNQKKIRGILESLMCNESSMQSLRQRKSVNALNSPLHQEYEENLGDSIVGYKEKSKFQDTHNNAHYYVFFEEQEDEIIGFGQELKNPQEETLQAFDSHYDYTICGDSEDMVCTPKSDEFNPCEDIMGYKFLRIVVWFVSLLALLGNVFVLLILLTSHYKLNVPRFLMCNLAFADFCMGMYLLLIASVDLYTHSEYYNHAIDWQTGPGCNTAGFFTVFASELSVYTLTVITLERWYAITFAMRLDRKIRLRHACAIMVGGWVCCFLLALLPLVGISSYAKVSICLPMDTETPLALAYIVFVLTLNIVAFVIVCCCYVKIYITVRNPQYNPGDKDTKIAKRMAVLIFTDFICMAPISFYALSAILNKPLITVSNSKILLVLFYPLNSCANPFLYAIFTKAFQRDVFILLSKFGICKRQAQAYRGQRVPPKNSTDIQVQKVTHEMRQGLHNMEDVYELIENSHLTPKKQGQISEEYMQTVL
Chain of Estrogen receptor beta (Homo sapiens) (Q92731 whole entry, looked up): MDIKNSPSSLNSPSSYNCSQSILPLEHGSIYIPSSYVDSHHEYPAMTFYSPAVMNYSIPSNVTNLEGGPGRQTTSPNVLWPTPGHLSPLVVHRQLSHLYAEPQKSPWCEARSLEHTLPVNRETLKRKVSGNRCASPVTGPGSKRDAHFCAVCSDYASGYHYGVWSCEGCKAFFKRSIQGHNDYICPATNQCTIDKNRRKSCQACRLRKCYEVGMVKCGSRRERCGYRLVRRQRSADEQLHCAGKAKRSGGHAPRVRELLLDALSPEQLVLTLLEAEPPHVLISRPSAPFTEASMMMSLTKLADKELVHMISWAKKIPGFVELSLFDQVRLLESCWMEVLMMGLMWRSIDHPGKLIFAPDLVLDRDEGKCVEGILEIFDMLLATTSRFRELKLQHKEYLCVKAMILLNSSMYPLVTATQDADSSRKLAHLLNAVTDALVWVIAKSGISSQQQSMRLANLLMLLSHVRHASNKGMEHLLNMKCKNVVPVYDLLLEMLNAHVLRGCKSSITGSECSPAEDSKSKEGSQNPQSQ

With `CC(C)CCCCCCc1ccc(OCCOCCO)cc1`, the result in test [1], in test [12] and in test [14] was inactive. The Potency entry in test [2], in test [3], in test [4], in [5], in [6] and in test [7] was “inactive” throughout. Besides, the Potency result in test [8], in test [9], in test [10], in [11], in test [13] and in test [15] was “inactive” in each case. In test [16], the Potency entry is “inactive”.

With `CN1CCN(N)CC1`, the outcome in test [1], in test [17], in [19], in test [12] and in test [14] was inactive. Besides, the Potency entry in test [2], in test [3], in test [4], in test [5], in test [6] and in test [7] was “inactive” throughout. In addition, the Potency result in [18], in test [8], in [9], in test [10], in [11] and in test [13] was “inactive” in each case. The Potency result in test [15] and in test [16] was “inactive” each time.

`Cc1c(C(=O)NCCO)[n+](=O)c2ccccc2n1[O-]`: the result in test [1], in test [20], in test [17], in [19], in [12] and in test [14] was inactive. For the same molecule, the Potency entry in test [2], in test [4], in test [5], in [6], in [7] and in test [18] was “inactive” throughout. The Potency entry in test [9], in [10], in test [11], in test [15] and in test [16] was “inactive” throughout.

As for `CC(C)(C)c1cccc(O)c1`, the result in test [1], in test [12] and in [14] was inactive. For the same molecule, the Potency entry in test [2], in [3], in test [4], in [5], in [6] and in [7] was “inactive” throughout. Moreover, the Potency result in test [18], in test [9], in test [10], in test [11], in [13] and in [16] was “inactive” each time.

Take `Cc1ncc(CO)c(CN)c1O`: the result in test [1], in [20], in test [17], in test [19], in [12] and in test [14] was inactive. The Potency entry in [2], in [3], in test [4], in [5], in test [6] and in [7] was “inactive” in each case. Besides, the Potency result in test [18], in test [8], in test [9], in [10], in test [11] and in test [13] was “inactive” throughout. In addition, the Potency result in test [15] and in test [16] was “inactive” throughout.

Consider `CC(=O)O[C@H]1CC[C@@]2(C)C(=CC[C@@H]3[C@@H]2CC[C@]2(C)C(C(C)=O)=CC[C@@H]32)C1`, for which the outcome in [1], in test [12] and in test [14] was inactive. The Potency in [2] was 11.9 µM (active). In addition, the Potency entry in test [3], in test [4], in test [6], in test [7], in [18] and in test [8] was “inactive” in each case. The Potency result in [9], in [10], in [11], in [13] and in [16] was “inactive” throughout.

On to `OC[C@H]1O[C@@H](O[C@H]2[C@H](O)[C@@H](O)[C@H](O)O[C@@H]2CO)[C@H](O)[C@@H](O)[C@H]1O`, for which the result in test [1], in test [17], in test [19], in [12] and in test [14] was inactive. The Potency result in [2], in [3], in test [4], in test [5], in test [6] and in test [7] was “inactive” in each case. Besides, the Potency result in test [18], in test [8], in [9], in test [11], in test [13] and in test [15] was “inactive” throughout. In test [16], the Potency entry is “inactive”.
